The values below come from PubChem BioAssay (NCI).

About 83,000 compounds went through this panel and 20% of them were active in at least one assay; those are over-represented in the sample as a whole.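 Note: values are percent growth. 100 is the growth of untreated cells, values between 100 and 0 indicate rising inhibition; between -100 and 0 indicates cell death.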 Values without a mark were called inactive. Activity calls are given as the source filed them. Rule for the calls: active = growth percent below 10; inactive = the rest.

Test systems include NCI-H23 lung; NCI-H226 lung; NCI-H322M lung; HOP-62 NSCLC; NCI-H460 lung; HOP-92 NSCLC; NCI-H522 lung; A549/ATCC NSCLC; 786-0 renal; COLO 205 colon; DU-145 prostate; K-562 leukemia; MALME-3M melanoma; MDA-MB-231 breast; RXF 393 renal; SF-268 CNS; SF-295 CNS; SF-539 CNS; UACC-257 melanoma; M14 melanoma.
Assay in all cases: NCI-60 one-dose screen, 48 h (100 = growth as untreated, 0 = no growth, -100 = all killed)
What all share (settings): 10 µM unless noted

As for `CC(=O)OC[C@@]1(C)C2CC[C@]3(C)C(CC=C4C5CC(C)(C)CC[C@]5(C(=O)Nc5cccc(C)c5)CC[C@]43C)[C@@]2(C)C[C@@H](OC(C)=O)[C@@H]1OC(C)=O` (stereo not given in full), the growth with NCI-H23 lung was 45%; with NCI-H226 lung it was 39%; with NCI-H322M lung, 65.9%; in the experiment on HOP-62 NSCLC, 40.4%; in the experiment with NCI-H460 lung it was 12.7%; in the experiment with HOP-92 NSCLC, 50.8%. In addition, the growth with NCI-H522 lung was 40.3%; in the experiment on A549/ATCC NSCLC it was 40.7%; in the experiment with 786-0 renal it was 53.4%; with COLO 205 colon, 45.7%; in the experiment with DU-145 prostate, 48.3%; in the experiment with K-562 leukemia it was 21.5%. Further, the growth in the experiment with MALME-3M melanoma is 61.3%; in the experiment with MDA-MB-231 breast, 67.7%; with RXF 393 renal, 85.4%; in the experiment with SF-268 CNS, 56.2%; with SF-295 CNS, 27.4%; in the experiment on SF-539 CNS, 42%. Also, the results for the growth in the experiment with UACC-257 melanoma and with M14 melanoma were 24.7% and 49.8%, respectively.
`CN(C)c1ccnc(CNCCSC2(c3ccc(C(F)(F)F)cc3)c3ccccc3CCc3ccccc32)c1`: the growth with NCI-H23 lung is -31.8% (active); in the experiment on NCI-H226 lung, -31.6% (active); in the experiment on NCI-H322M lung it was 8.82% (active); in the experiment on HOP-62 NSCLC, -57.8% (active); in the experiment on NCI-H460 lung, -80.5% (active); in the experiment with HOP-92 NSCLC, -17.7% (active). The growth in the experiment on NCI-H522 lung is -82.6% (active); in the experiment with A549/ATCC NSCLC it was -27.6% (active); with 786-0 renal it was -6.83% (active); with COLO 205 colon, -83.7% (active); with DU-145 prostate, -3.51% (active); in the experiment with K-562 leukemia, -16.3% (active). Moreover, the growth with MALME-3M melanoma is -91.8% (active); in the experiment on MDA-MB-231 breast, -54.6% (active); in the experiment on RXF 393 renal it was -88.3% (active); in the experiment on SF-268 CNS, 14.1%; in the experiment with SF-295 CNS, -96.9% (active); in the experiment with SF-539 CNS, -97.6% (active). The growth in the experiment on UACC-257 melanoma is -59.8% (active); in the experiment with M14 melanoma, -75.6% (active).
Take `Cc1ccc(C(=O)CSc2nc3ccc(F)cc3c(=O)n2-c2ccc(Cl)cc2)cc1`: the growth is 46% in the experiment with NCI-H23 lung; -21.9% (active) with NCI-H226 lung; 64.8% in the experiment with NCI-H322M lung; -17.1% (active) in the experiment on HOP-62 NSCLC; 22.4% with NCI-H460 lung; -2.96% (active) in the experiment on HOP-92 NSCLC. Also, the growth in the experiment with NCI-H522 lung is 63.8%; in the experiment with A549/ATCC NSCLC, 60.9%; in the experiment on 786-0 renal, 10.7%; in the experiment on COLO 205 colon, 69.9%; with DU-145 prostate, 50.4%; in the experiment on K-562 leukemia, 88.8%. For the same compound, the growth with MALME-3M melanoma was 39.6%; in the experiment on MDA-MB-231 breast it was 13.7%; with RXF 393 renal, -10.6% (active); in the experiment with SF-268 CNS, 28.9%; in the experiment with SF-295 CNS, 4.69% (active); with SF-539 CNS it was 2.03% (active). The results for the growth in the experiment with UACC-257 melanoma and in the experiment on M14 melanoma were 70.4% and 56.5%, respectively.
As for `CN(C)CCOc1ccc(C(=O)C2[C@H](c3ccc(Cl)cc3)[C@@H](c3ccccc3)NC23C(=O)Nc2ccccc23)cc1` (stereo not given in full), the growth in the experiment on NCI-H23 lung was 79.6%; with NCI-H226 lung, 72%; in the experiment with NCI-H322M lung, 82.5%; with HOP-62 NSCLC it was 84.2%; in the experiment on NCI-H460 lung, 9.91% (active); with HOP-92 NSCLC, 21.4%. Further, the growth was 89.6% in the experiment on NCI-H522 lung; 48.1% in the experiment with A549/ATCC NSCLC; 40.8% in the experiment with 786-0 renal; -63.2% (active) in the experiment with COLO 205 colon; 66.6% in the experiment with DU-145 prostate; -51.5% (active) in the experiment with K-562 leukemia. Also, the growth with MALME-3M melanoma is 79.8%; in the experiment with MDA-MB-231 breast, 49.5%; with RXF 393 renal it was 50.4%; in the experiment with SF-268 CNS, 78.1%; with SF-295 CNS, 65.7%; in the experiment on SF-539 CNS, 82.8%. Also, the growth in the experiment on UACC-257 melanoma was 95.8%; in the experiment with M14 melanoma, 45.2%.
As for `CCCCSc1nc(NCCc2c[nH]c3ccccc23)c(C#N)c(-c2ccc(OC)cc2)n1`, the growth in the experiment on NCI-H23 lung is 48.3%; in the experiment with NCI-H226 lung, 60.9%; with NCI-H322M lung it was 87.4%; in the experiment with HOP-62 NSCLC, 57%; with NCI-H460 lung, 33.4%; in the experiment on HOP-92 NSCLC, 47.3%. Besides, the growth with NCI-H522 lung was 57.7%; in the experiment with A549/ATCC NSCLC, 61.3%; in the experiment on 786-0 renal, 54.8%; with COLO 205 colon, 74.6%; with DU-145 prostate, 68.4%; with K-562 leukemia, 22.4%. The growth in the experiment with MALME-3M melanoma is 93.4%; in the experiment on MDA-MB-231 breast, 36.9%; with RXF 393 renal it was -2.63% (active); with SF-268 CNS, 56%; in the experiment with SF-295 CNS, 43.4%; with SF-539 CNS, 54.4%. The growth with UACC-257 melanoma was 94.8%; in the experiment with M14 melanoma, 70.1%.
Regarding `C=C1CCC2C3(C)COC(c4cccc(F)c4)OC3CCC2(C)C1C/C=C1/C(=O)OCC1O` (stereo not given), the growth in the experiment on NCI-H23 lung is -37.6% (active); in the experiment with NCI-H226 lung, 30.7%; with NCI-H322M lung, 53.3%; in the experiment on HOP-62 NSCLC it was 22.6%; in the experiment with NCI-H460 lung, 8.73% (active); with HOP-92 NSCLC, -6.12% (active). Moreover, the growth is -76.1% (active) in the experiment on NCI-H522 lung; 23.3% with A549/ATCC NSCLC; -84.8% (active) in the experiment on 786-0 renal; -51.5% (active) with COLO 205 colon; 4.04% (active) in the experiment on DU-145 prostate; 10.5% in the experiment on K-562 leukemia. For the same compound, the growth was -41.9% (active) with MALME-3M melanoma; -32.8% (active) in the experiment with MDA-MB-231 breast; -70.5% (active) in the experiment with RXF 393 renal; 67.9% in the experiment with SF-268 CNS; 2.97% (active) with SF-295 CNS; -72.5% (active) in the experiment on SF-539 CNS. Also, the growth in the experiment on UACC-257 melanoma is -28.8% (active); in the experiment with M14 melanoma, -40.7% (active).
On to `c1ccc(-c2csc(Nc3cccc(Nc4nc(-c5ccccc5)cs4)c3)n2)cc1`, for which the growth with NCI-H23 lung is 36.8%; in the experiment with NCI-H226 lung, 66.2%; in the experiment with NCI-H322M lung, 58.1%; in the experiment on HOP-62 NSCLC, 73%; with NCI-H460 lung it was 26.9%; with HOP-92 NSCLC, 43.7%. Besides, the growth was 11.4% in the experiment with NCI-H522 lung; 44.2% in the experiment with A549/ATCC NSCLC; 50.4% with 786-0 renal; 83.5% in the experiment on COLO 205 colon; 58.9% in the experiment with DU-145 prostate; 26.6% in the experiment with K-562 leukemia. The growth in the experiment on MALME-3M melanoma is 52.8%; with MDA-MB-231 breast, 48%; in the experiment with RXF 393 renal, 63.8%; in the experiment on SF-268 CNS, 40.6%; in the experiment on SF-295 CNS, 37.6%; in the experiment on SF-539 CNS, 57.7%. The growth in the experiment with UACC-257 melanoma was 46.1%; in the experiment on M14 melanoma it was 47.8%.
